Test [1] deals with Tumor necrosis factor receptor superfamily member 10B (Homo sapiens) (UniProt O14763). Kind of test: viability loss of caspase-8 NB7 cells with TRAIL – with/without TRAIL, luminescence panel, confirmation (AID 651596). To be noted: NB7 neuroblastoma + caspase-8, TRAIL sensitization, NB7 Caspase-8, with TRAIL, mean of runs, at 10 µM, stronger effect = higher value.
Assay in test [2]: as above
To be noted: NB7 neuroblastoma + caspase-8, without TRAIL, NB7 Caspase-8, without TRAIL, mean of runs, at 10 µM.

33 compounds from PubChem BioAssay can be followed below.

Molecules are shown by their SMILES.

Tumor necrosis factor receptor superfamily member 10B (Homo sapiens), sequence (O14763 whole entry, looked up): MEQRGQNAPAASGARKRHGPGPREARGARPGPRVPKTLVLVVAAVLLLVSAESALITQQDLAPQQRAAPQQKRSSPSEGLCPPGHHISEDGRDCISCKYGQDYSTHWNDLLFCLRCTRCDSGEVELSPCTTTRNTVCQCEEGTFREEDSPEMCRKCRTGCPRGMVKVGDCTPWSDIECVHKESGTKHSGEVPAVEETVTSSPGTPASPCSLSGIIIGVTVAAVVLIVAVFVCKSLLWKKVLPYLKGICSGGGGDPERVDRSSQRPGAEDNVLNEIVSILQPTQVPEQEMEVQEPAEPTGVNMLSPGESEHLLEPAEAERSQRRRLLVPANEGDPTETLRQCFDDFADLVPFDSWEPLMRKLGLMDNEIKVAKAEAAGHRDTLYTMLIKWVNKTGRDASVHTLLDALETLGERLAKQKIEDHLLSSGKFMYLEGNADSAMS

Turning to `Fc1ccc(-c2nc3n(n2)Cc2ccccc2-3)cc1`, the activity stood at 54% in test [1] and 55.6% in test [2].
In the same order, the values of `Cc1ccc(-n2nnc(-c3nccn3C)n2)cc1` are 74.7% and 77.1%.
In the same order, the values of `O=C(Nc1cccc(Oc2ccc(C(=O)O)c(C(=O)O)c2)c1)c1ccc(-c2ccccc2)cc1` are 60.4% and 56%.
In the same order, the values of `Cc1ccc(C(=O)Oc2ccc(C(=O)COC(=O)c3cnccn3)cc2)cc1` are 19.9% and 31.6%.
Consider `CC(C)(C)c1ccc(-c2noc(CCC(=O)N3CCOCC3)n2)cc1`, for which the values for the activity in test [1] and in test [2] were 66.5% and 64.2%, respectively.
In the same order, the values of `Cn1c(-c2ccccc2)cc2onc(-c3ccccc3)c2c1=O` are 85.5% and 85.7%.
For `CCc1c(C)[nH]c2c(C)cccc2c1=O`, in that order: 56.4% and 64.3%.
In the same order, the values of `COc1ccc(-c2cc3cc4c(cc3cn2)OCO4)cc1` are 60.3% and 52.8%.
As to `O=C(Nc1ccc2c(c1)nc1n2CCSC1)c1ccccc1`, the activity in test [1] was determined as 69.8%; in test [2], 60%.
For `N#Cc1cccnc1N1CCN(C(=O)c2cccc3c2C(=O)c2ccc(Cl)cc2S3(=O)=O)CC1`, in that order: 98.4% and 97.4%.
For `O=C1c2cc(F)ccc2-n2c1nc1ccccc1c2=O`, in that order: 32.5% and 25.7%.
In the same order, the values of `COc1ccccc1NC(=O)CSc1ccc(-c2ccc(-n3ccnc3)cc2)nn1` are 47% and 38.6%.
In the case of `COc1ccccc1-c1cc(C(=O)NC2CCN(C)CC2)c2ccc(Cl)c(C)c2n1`, the activity in test [1] came out at 89.2%; in test [2] it was 86%.
In the same order, the values of `O=C(Nc1nc2c(F)cc(F)cc2s1)c1ccccn1` are 61.9% and 64.5%.
In the case of `O=[N+]([O-])c1cc(S(=O)(=O)C(F)(F)F)ccc1Sc1nc2ccccc2[nH]1`, the values for the activity in test [1] and in test [2] were 33.1% and 94.2%, respectively.
For `Cc1cc(C)n2nc(C(=O)Nc3ccc4c(c3)OCCO4)nc2n1`, in that order: 45% and 47.2%.
For `O=C(/C=C/c1ccccc1)Nc1ccc2c(c1)C(=O)NC2=O`, in that order: 14.6% and 19.9%.
In the same order, the values of `CCc1cc2c(COC(=O)CCNS(=O)(=O)c3cccc(C(F)(F)F)c3)cc(=O)oc2cc1O` are 23.9% and 3.52%.
For the compound `COc1ccccc1N1CCN(Cc2ccc(O)c3ncccc23)CC1`, the activity in test [1] was found to be 30.2%; in test [2] it was 76%.
`Cc1nc2nc(C)n(CCN3CCOCC3)c(=O)c2c(-c2cccc([N+](=O)[O-])c2)c1C(=O)CCCCCCCCCCN1CCC(c2ccccc2)(c2ccccc2)CC1`: the activity in test [1] was determined as 92.6%; in test [2], 89.9%.
With `COc1ccc(OC)c(NC(=O)c2nc(S(=O)(=O)Cc3ccccc3)ncc2Cl)c1`, the figures for the activity in test [1] and in test [2] were 97% and 98.9%, respectively.
On to `CCN1CCN(Cc2ccc(NC(=O)c3cc(NC(=O)c4cc5cccc(OC)c5o4)cc(OC)c3)cc2C(F)(F)F)CC1`, for which the activity in test [1] is 59.2%; in test [2], 79.5%.
For `O=C(Nc1ccc(O)cc1)c1ccc2c(c1)C(=O)N(Cc1ccccc1)C2=O`, in that order: 60.9% and 19.7%.
For `N/C(=N\OC(=O)COc1ccc(Br)cc1Cl)c1ccccn1`, in that order: 38.2% and 47.5%.
In the same order, the values of `C(=N\NC1=Nc2cccc3cccc1c23)/c1ccccc1` are 34.3% and 14.2%.
For the compound `Oc1ccccc1C=Nc1ccccc1-c1nc2ccccc2[nH]1`, the activity came out at 7.4% in test [1] and 1.85% in test [2].
For `Cc1ccc2cc(NC(=O)c3cccc(F)c3)ccc2n1`, in that order: 21.3% and 10.6%.
With `COc1ccc2oc(-c3ccc(NC(=O)c4ccc(N5CCOCC5)c([N+](=O)[O-])c4)cc3)nc2c1`, the results for the activity in test [1] and in test [2] were 52% and 24.4%, respectively.
As for `C[n+]1c(-c2ccccc2)cc2c(=Cc3ccccc3)c3ccccc3n21`, the activity in test [1] is 73.1%; in test [2], 75.4%.
For `COc1ccc(C(=O)Nc2ccc3ncccc3c2)cc1`, in that order: 87.7% and 85.3%.
In the same order, the values of `COC(=O)C1=C(C(=O)OC)[C@@H]2N(Cc3ccccc3)c3ccccc3[C@@]23C[C@@H](C(=O)OC)N(C(=O)c2cccs2)C3=N1` are 17.8% and -45.8%.
In the case of `O=C(c1ccncc1)N(Cc1cc2ccccc2[nH]c1=O)C1CCCCC1`, the values for the activity in test [1] and in test [2] were 72.5% and 78.4%, respectively.
For `O=C(/C=C/c1ccco1)Nc1ccc2c(c1)OCCO2`, in that order: 71.8% and 65.1%.
